Data as given in PubChem BioAssay AID720706 (Broad Institute, 2013).
The whole screen tested about 350,000 compounds, of which about 5,500 (1.6%) were called active.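 How the source made its calls: active means significant combined selectivity score with lowered wild-type GFP, culture density cut under 30%, mutant RFP and density less affected; inactive means any of these conditions unmet.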 For the sample, actives were picked, then their nearest neighbours and some compounds at random.

Assay: reduced GFP signal of wild-type E. coli, primary screen, bacterial rRNA inhibitor project, GFP/RFP fluorescence, OD600, single point (AID 720706)
Conditions: E. coli WT GFP vs humanized-ribosome RFP mutants, 24 h; GFP signal change (wild-type ribosome): stronger effect = lower value, DMSO median 0, no signal -100; OD600 change: measured here: OD600 growth, DMSO median 0, no signal -100; RFP signal change: measured here: RFP humanized mutant strains, DMSO median 0, no signal -100, concentration not given here

SMILES	GFP signal change (wild-type ribosome)	OD600 change [%]	RFP signal change [%]
C[C@H](CO)N1C[C@H](C)[C@@H](CN(C)S(=O)(=O)c2ccc(Cl)cc2)Oc2ccc(NS(=O)(=O)c3cccs3)cc2CC1=O	-3.83% (inactive)	-15.4	2.4
O=C(CSc1nnc(-c2ccco2)n1Cc1ccccc1)NC(=O)NCc1ccco1	-20.4% (active)	-7.72	1.04
CC(C)(C)n1ncc2c(=O)n(Cc3ccc(Cl)cc3)cnc21	1.17% (inactive)	1.78	-4.59
CS(=O)(=O)N1CCCCN2[C@@H](CO)[C@@H](c3ccc(Br)cc3)[C@@H]2C1	5.32% (inactive)	1.18	3.67
CCOC(=O)c1ccn(S(=O)(=O)c2ccc(C)cc2)c1-c1ccccc1	-4.05% (inactive)	-26.5	-5.7
CCc1ccccc1NC(=O)CN(C)C(=O)c1cc(C2CC2)nn1-c1ccccc1	-2.02% (inactive)	-16.5	3.78
C[C@@H]1CN([C@H](C)CO)C(=O)c2cc(NC(=O)Nc3ccccc3)ccc2O[C@@H](C)CCCCO[C@@H]1CN(C)S(=O)(=O)c1ccc(F)cc1	1.72% (inactive)	-2.21	-3.62
COc1ccc2c3c(n(C)c2c1)[C@H](CO)N(C(C)=O)CC31CN(Cc2ccc(Cl)cc2)C1	-5.13% (inactive)	-14.3	1.56
CNC[C@H]1OCCCC[C@H](C)Oc2ccc(NS(=O)(=O)c3ccc(Cl)cc3)cc2C(=O)N([C@@H](C)CO)C[C@@H]1C	3.9% (inactive)	3.87	0.215
CCCN(C)C[C@H]1OCCCC[C@@H](C)Oc2ccc(NC(=O)Nc3ccc(F)cc3)cc2C(=O)N([C@@H](C)CO)C[C@H]1C	-3.85% (inactive)	-9.95	3.72
COc1ccc(-c2ccc3n(c2=O)C[C@@H]2[C@@H](CO)[C@H](C(=O)Nc4ccccc4)[C@H]3N2C)cc1	-5.3% (inactive)	-0.765	-2.67
O=C(Nc1ccc(Cl)cc1)C1c2cccc[n+]2CC(=O)N1Cc1ccc2c(c1)OCO2 (configuration not stated)	4.36% (inactive)	0.665	-2.94
Cc1cccc(-c2ccc([C@@H]3[C@@H](CO)N4CCCCN(S(=O)(=O)c5cccs5)C[C@H]34)cc2)c1	-37.8% (active)	-24.1	-1.67
COc1ccc(/C=N/NC(=O)C2CC2)c(OC)c1OC	20.9% (inactive)	9.1	-1.71
O=C(Nc1ccc(Cl)c(Cl)c1)c1ccccc1NC(=O)C1CC=CCC1C(=O)O (configuration not stated)	-35.4% (inactive)	-49.6	-4.13
C[C@@H]1CCCCO[C@H](CN(C)C(=O)NC2CCCCC2)[C@@H](C)CN([C@H](C)CO)C(=O)c2cc(NC(=O)CCC(F)(F)F)ccc2O1	-0.169% (inactive)	-3.94	-2.49
Cc1ccc(F)c(NC(=O)CCOc2ccccc2C)c1	-19.4% (active)	-1.12	1.17
Cc1ccc(NS(=O)(=O)c2ccc(-c3coc(C)n3)cc2)c(C)c1	-8.02% (inactive)	1.15	7.38
COc1ccc(/C=C/C(=O)Nc2cccnc2)cc1OC	-20.8% (active)	-6.64	-4.77
O=C(Nc1ccc(C(F)(F)F)cc1)N[C@@H]1CC[C@H](CCNC(=O)c2ccccc2F)O[C@@H]1CO	-6.45% (inactive)	-10.8	3.96
Cc1ccc(NC(=O)Nc2cc(-c3ccccc3)nn2C)cc1Cl	-40.1% (active)	5.55	-13.4
CN(C)Cc1cn(CC[C@H]2CC[C@H](NS(=O)(=O)c3ccccc3)[C@@H](CO)O2)nn1	-1.38% (inactive)	8.8	-1.73

SMILES	GFP signal change (wild-type ribosome)	OD600 change [%]	RFP signal change [%]
CCC(=O)Nc1ccc2c(c1)C(=O)N(C)[C@@H]1CC[C@H](CC(=O)NCCc3ccncc3)O[C@@H]1CO2	2.16% (inactive)	15.1	-1.34
Cc1ccc(CNC(=O)Cc2cn(C)c3ccccc23)cc1	-9.46% (inactive)	-8.64	3.4
O=c1[nH]c(CSc2ccccc2)nc2c1oc1ccccc12	4.21% (inactive)	3	-8.61
C[C@H](CO)N1C[C@H](C)[C@H](CN(C)Cc2ccc(C(=O)Nc3ccccc3N)cc2)Oc2ccc(NS(C)(=O)=O)cc2C1=O	5.88% (inactive)	6.32	0.92
Cc1ccccc1CN1C(=O)CSCC1(C)C(=O)Nc1c(C)cccc1C (configuration not stated)	-3.76% (inactive)	8.15	2.11
CCN(CC)S(=O)(=O)c1ccc(N2CCOCC2)c(NC(=O)c2ccc(=O)n(C)n2)c1	18.6% (inactive)	11.8	-3.6
CCC(=O)N1[C@@H](CO)[C@@H](c2ccccc2)C12CN(C(=O)Cc1ccccc1)C2	2.16% (inactive)	3.77	-0.755
Cc1ccc(S(=O)(=O)N[C@H]2CC[C@@H](CC(=O)NCCCN(C)C)O[C@H]2CO)cc1	4.5% (inactive)	5.89	-1.14
O=C(COC(=O)Cc1ccc(Br)cc1)Nc1c(F)c(F)c(F)c(F)c1F	-24.2% (active)	-11.5	3.44
O=S(=O)(c1ccccc1)N1CC[C@@H]2[C@H]1c1cc(C#Cc3cccc(F)c3)ccc1N[C@@H]2CO	-1.75% (inactive)	20.2	-0.35
Cc1ccc(S(=O)(=O)N(C)C[C@@H]2Oc3ccc(NC(=O)Cn4cnnn4)cc3CC(=O)N([C@H](C)CO)C[C@H]2C)cc1	-0.977% (inactive)	0.458	-4.09
O=C(CC1CC1)N1CC(=O)N2[C@H](CO)[C@H](c3ccc(C#Cc4ccc(F)cc4)cc3)[C@@H]2C1	-21.5% (inactive)	-61.2	15.4
Cn1c(CCN2CCN(c3ccccn3)CC2)nc2cc(NS(=O)(=O)c3ccc(F)cc3)ccc21	-28.9% (active)	-17	3.47
Cc1cc2c(cc1C)[n+](C)cn2CC(O)COCC1CC=CCC1 (configuration not stated)	-29.3% (active)	-16.1	3.07
O=C(O)c1ccc(NS(=O)(=O)c2cccc3nsnc23)cc1	12.3% (inactive)	9.27	0.548
CN(C)C(=O)c1ccc(-c2ccc(C3[C@@H]4CN(S(=O)(=O)c5cccc(Cl)c5)C[C@H]3N4)cc2)cc1 (some centres not stated)	-4.17% (inactive)	-4.3	1.15
COc1ccc(N2CCN(C(=O)CCNC(=O)c3ccc(Br)cc3)CC2)cc1	4.67% (inactive)	3.67	-1.33
CC(C)(C)NC(=O)NC(=O)COC(=O)Cc1ccc(Cl)cc1Cl	-19.2% (active)	-0.7	-0.643
CCc1nnc(NC(=O)C2CCN(C(=O)c3ccccc3C)CC2)s1	6.89% (inactive)	6.36	0.577
O=C(Nc1ccccc1N1CCN(C(=O)c2ccccc2)CC1)c1ccco1	-8.24% (inactive)	-9.77	-0.948
CN1C(=O)c2cc(NC(=O)C3CCC3)ccc2OC[C@@H]2O[C@@H](CC(=O)NCCc3ccncc3)CC[C@H]21	5.03% (inactive)	10.1	-1.17
COc1cccc(C(=O)NNC(=O)/C=C/c2ccccc2)c1	6.18% (inactive)	10.2	3

SMILES	GFP signal change (wild-type ribosome)	OD600 change [%]	RFP signal change [%]
COc1ccc(O)c(C(=O)c2cnc3c(c2)c(-c2ccc(F)cc2)c(C#N)c(=O)n3C)c1	-17% (active)	6.31	1.18
COc1ccccc1-c1ccc([C@@H]2C[C@H]3[C@H](CON3C)CN2S(=O)(=O)c2cc(Cl)cc(Cl)c2)cc1	6.53% (inactive)	14.8	-4.58
C[C@@H]1CN([C@@H](C)CO)C(=O)Cc2cc(NS(=O)(=O)c3ccc(Cl)cc3)ccc2O[C@H]1CN(C)C(=O)Nc1cccc2ccccc12	-0.7% (inactive)	-5.33	1.87
C[C@@H]1CN([C@H](C)CO)S(=O)(=O)c2ccc(C#CC(C)(C)O)cc2O[C@@H]1CN(C)Cc1ccccc1	1.3% (inactive)	-3.23	-1.75
COc1ccc(S(=O)(=O)Nc2ccc3c(c2)CC(=O)N([C@H](C)CO)C[C@H](C)[C@H](CN(C)Cc2ccc(C(F)(F)F)cc2)O3)cc1	-1.22% (inactive)	-12.1	0.965
Cc1cc(C(=O)OCC(=O)N2c3ccccc3NC(=O)C2(C)C)c(C)n1-c1ccccc1	-9.02% (inactive)	-33.1	-9.39
S=c1[nH]nc(-c2cccs2)n1/N=C/c1cn(-c2ccccc2)nc1-c1ccc(Cl)cc1	5.75% (inactive)	18.1	0.386
CC1CCCCC1NC(=O)COC(=O)Cc1ccc(Br)cc1 (configuration not stated)	-12.8% (inactive)	-7.61	2.98
Cc1cc(C)n2nc(C(=O)N3CCN(Cc4ccc5c(c4)OCO5)CC3)nc2n1	6.71% (inactive)	4.13	-0.674
Cc1cc(C)c(C#N)c(SCc2[nH]nc3c2C(c2ccccc2)C(C#N)=C(N)O3)n1 (configuration not stated)	-19.3% (active)	-14.2	7.29
CC(C)NC(=O)N(C)C[C@H]1Oc2ccc(N)cc2CC(=O)N(C)C[C@H]1C	1.15% (inactive)	1.28	-1.08
CC1CCc2[nH]c3ccc(C(=O)N(C)CC(=O)Nc4cccc(F)c4)cc3c2C1 (configuration not stated)	-34% (inactive)	-74.6	-1.58
COc1ccc(Cl)cc1NC(=O)NCC1CCN(Cc2ccccc2F)CC1	-5.44% (inactive)	-28.5	37.7
O=C(NCc1nnc(SCC(=O)N2CCC(Cc3ccccc3)CC2)o1)c1ccco1	-22.9% (active)	-18.5	-1.19
CCOC(=O)C1=C(N)N(c2ccc(C)cc2)C2=C(C(=O)CCC2)C1c1cccs1 (configuration not stated)	-21.7% (active)	-17.5	0.496
O=C(C[C@H]1C=C[C@H](NC(=O)C2CCOCC2)[C@@H](CO)O1)NCC1CC1	-0.532% (inactive)	2.38	0.125
O=C(Nc1nnc(Cc2ccc(Cl)cc2)s1)c1ccncc1	-25.9% (active)	0.397	10.4
COc1ccccc1C(=O)NCCC(=O)NCC(c1ccco1)N1CCCCC1 (configuration not stated)	3.93% (inactive)	11.1	2.81
O=C(NCCc1c[nH]c2ccccc12)c1cc2ccccc2oc1=O	-5% (inactive)	0.635	-0.892
Cc1ccc(C(=O)Nc2ccccc2-c2ccccc2)cc1S(=O)(=O)Nc1ccccc1	-14.3% (inactive)	-30.9	-8.24
